Experimental findings from PubChem BioAssay (EPA / NIEHS) are described below.

The nature of test [1]: ATG_M_61_CIS: Attagene CIS-FACTORIAL HepG2 Assay for M61 Transcription Factor (Internal Marker) (AID 2282937). Particulars: HepG2 Attagene CIS-FACTORIAL M61 internal marker reporter; actives raise or lower the signal. The essentials:
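Background-control endpoint: HepG2 cells with cis-regulated reporter constructs, 24 h exposure, reporter mRNA detected via fluorescent primer extension and capillary electrophoresis; values from bidirectional fitting with DMSO baseline.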

The nature of test [2]: ATG_EGR_CIS: Attagene CIS-FACTORIAL HepG2 Assay for human Early Growth Response 1 (EGR1) (AID 2282938). To be noted: HepG2 Attagene CIS-FACTORIAL EGR reporter mRNA; actives raise or lower the signal. The essentials:
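Endpoint derived by bidirectional fitting versus DMSO vehicle. Method: cis-promoter reporter units transfected into HepG2, 24 h dosing, RNA isolation, RT-PCR with 6-FAM primer extension and HpaI digestion, then capillary electrophoresis fluorescence detection.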

Test [3] can be described thus: ATG_M_19_CIS: Attagene CIS-FACTORIAL HepG2 Assay for M19 Transcription Factor (Internal Marker) (AID 2282939). To be noted: HepG2 Attagene CIS-FACTORIAL M19 internal marker reporter; actives raise or lower the signal. In short, it runs like this: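 Chemical-treated HepG2 (24 h) with MRTU constructs; reporter transcripts detected by fluorescent RT-PCR fragment analysis on capillary electrophoresis. Internal background marker, DMSO as baseline.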

Test [4] can be described thus: ATG_ERE_CIS: Attagene CIS-FACTORIAL HepG2 Assay for Estrogen Response Element (ERE) (AID 2282940). To be noted: HepG2 ERE cis-reporter, Attagene RNA transcript; actives raise or lower the signal. The essentials: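 Human liver cells (HepG2) bearing transiently transfected, promoter-regulated reporter units were exposed 24 h. Reporter mRNA induction was detected by capillary electrophoresis of labelled RT-PCR products and fitted bidirectionally to DMSO.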

Test [5] is described as follows: ATG_Ets_CIS: Attagene CIS-FACTORIAL HepG2 Assay for human Erythroblast Transformation Specific (ETS) (AID 2282941). Particulars: HepG2 ETS cis-reporter transcription, actives raise or lower the signal. The essentials:
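RT-PCR/capillary electrophoresis fluorescence read-out of reporter mRNA; HepG2 transient multi-reporter transfection; 24 h compound exposure; gain or loss of signal fitted bidirectionally relative to DMSO.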

Test [6] addresses Hepatocyte nuclear factor 3-beta (Homo sapiens) (UniProt Q9Y261). Put plainly: ATG_FoxA2_CIS: Attagene CIS-FACTORIAL HepG2 Assay for human Forkhead box A2 (FOXA2) (AID 2282942). Particulars: HepG2 cis-reporter transcription factor activity, 24 h; actives raise or lower the signal. In short, it runs like this:
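Measured: reporter mRNA induction or loss in HepG2 transiently carrying multiple cis-regulated reporter units, 24 h after dosing. Quantified by RT-PCR plus capillary electrophoresis, normalised to DMSO.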

Test [7] is described as follows: ATG_FoxO_CIS: Attagene CIS-FACTORIAL HepG2 Assay for human Forkhead box O (FoxO) (AID 2282943). Particulars: HepG2 Attagene cis-reporter, FoxO element, mRNA; actives raise or lower the signal. The essentials: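 HepG2 cells transiently transfected with cis-element-driven reporter units report endogenous FoxO activity. After 24 h chemical exposure, reporter mRNA quantified by RT-PCR, fluorescent labeling, HpaI digestion and capillary electrophoresis; bidirectional fit versus DMSO.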

The nature of test [8]: ATG_GATA_CIS: Attagene CIS-FACTORIAL HepG2 Assay for human GATA Binding Protein (AID 2282944). Particulars: HepG2 GATA cis-element reporter, Attagene multiplex mRNA; actives raise or lower the signal. In short, it runs like this: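 Transfected cis-reporter HepG2 cells were treated with chemicals for 24 hours. Total RNA was then converted to cDNA, amplified with reporter-specific primers and analysed by fluorescent capillary electrophoresis, using DMSO-treated wells as baseline.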

Test [9] in a line: ATG_GLI_CIS: Attagene CIS-FACTORIAL HepG2 Assay for human Zinc Finger Protein GLI1 (AID 2282945). Particulars: HepG2, Attagene cis-factorial reporter mRNA, GLI element; actives raise or lower the signal. The essentials:
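Transiently transfected HepG2 cells report endogenous transcription factor activity via cis-element-driven reporter units. After 24 h compound exposure, reporter mRNA was measured by RT-PCR with capillary electrophoresis; bidirectional fitting against DMSO baseline.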

In test [10] the target is Bile acid receptor (Homo sapiens) (UniProt Q96RI1). Put plainly: ATG_IR1_CIS: Attagene CIS-FACTORIAL HepG2 Assay for human Nuclear Receptor Subfamily 1 Group H Member 4 (NR1H4), IR1 submotif (AID 2282946). Particulars: IR1 reporter transcription, actives raise or lower the signal. The essentials:
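Fluorescence of capillary-separated, HpaI-digested RT-PCR reporter products gave IR1-element mRNA induction in HepG2 cells 24 h after dosing. Endogenous transcription factors drove the cis-regulated reporters; activity was fitted bidirectionally against DMSO.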

Test [11] in a line: ATG_GRE_CIS: Attagene CIS-FACTORIAL HepG2 Assay for human Glucocorticoid Response Elements (GRE) (AID 2282947). Particulars: HepG2 GRE cis-reporter, Attagene multiplex mRNA; actives raise or lower the signal. The essentials:
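Fluorescence intensity of reporter-specific cDNA fragments, separated by capillary electrophoresis, provides the signal. Constructs carry cis-regulating promoters in transiently transfected HepG2 liver cells; 24 h incubation; fitting is bidirectional against DMSO.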

Test [12] in a line: ATG_ISRE_CIS: Attagene CIS-FACTORIAL HepG2 Assay for human Interferon Regulatory Factor 1 (IRF1) binding to an Interferon-Stimulated Response Element (ISRE) (AID 2282948). To be noted: HepG2 ISRE cis-reporter (Attagene), mRNA transcription readout; actives raise or lower the signal. In short, it runs like this: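 Read-out: fluorescent RT-PCR products resolved by capillary electrophoresis, reporting endogenous transcription factor activity via ISRE-driven reporter mRNA in transfected HepG2 cells dosed for 24 h; gain or loss fitted relative to DMSO.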

The nature of test [13]: ATG_M_32_CIS: Attagene CIS-FACTORIAL HepG2 Assay for M32 Transcription Factor (Internal Marker) (AID 2282949).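 Note: background control marker of the multiplexed CIS panel rather than a real target.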 To be noted: HepG2 Attagene cis-factorial M32 reporter, mRNA; actives raise or lower the signal. In short, it runs like this: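 HepG2 transfectants (cis-regulated reporter transcription units) dosed 24 h. Reporter mRNA by RT-PCR plus CE, analysed as gain or loss relative to DMSO.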

Test [14] is described as follows: ATG_M_06_CIS: Attagene CIS-FACTORIAL HepG2 Assay for M06 Transcription Factor (Internal Marker) (AID 2282950). Particulars: HepG2 Attagene CIS-FACTORIAL M06 internal marker reporter; actives raise or lower the signal. In short, it runs like this: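 Cells (HepG2, transiently carrying cis-driven reporter units) receive chemical for 24 h before RNA isolation. Reporter cDNA is PCR-amplified, FAM-labelled by primer extension, HpaI-digested and sized on a capillary analyser.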

For test [15], the target named is Hypoxia-inducible factor 1-alpha (Homo sapiens) (UniProt Q16665). Put plainly: ATG_HIF1a_CIS: Attagene CIS-FACTORIAL HepG2 Assay for human Hypoxia Inducible Factor 1 (HIF1A) (AID 2282951). To be noted: HepG2 Attagene cis-factorial HIF1a reporter transcription; actives raise or lower the signal. The essentials:
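Dosed 24 h, transfected HepG2 cells yielded total RNA whose reporter transcripts were RT-PCR-amplified and sized by capillary electrophoresis using fluorescent labelling; DMSO defined baseline, with gain and loss of signal both fitted.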

Test [16] has as its target Hepatocyte nuclear factor 6 (Homo sapiens) (UniProt Q9UBC0). The test can be described thus: ATG_HNF6_CIS: Attagene CIS-FACTORIAL HepG2 Assay for human Hepatocyte Nuclear Factor 6 (HNF6) (AID 2282952). Particulars: HepG2 Attagene cis-factorial HNF6 reporter transcription; actives raise or lower the signal. In short, it runs like this: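 Twenty-four-hour chemical treatment of reporter-transfected HepG2 cells precedes RNA isolation, DNase-treated reverse transcription and PCR of reporter sequences. Labelled fragments are sized by capillary electrophoresis and fitted bidirectionally versus DMSO.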

Test [17] concerns the target Heat shock factor protein 1 (Homo sapiens) (UniProt Q00613). Put plainly: ATG_HSE_CIS: Attagene CIS-FACTORIAL HepG2 Assay for human Heat Shock Transcription Factor 1 (HSE) (AID 2282953). To be noted: HepG2 HSE cis-reporter, Attagene RNA transcription; actives raise or lower the signal. In short, it runs like this:
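Liver-derived HepG2 cells carry transiently introduced multiple reporter units governed by cis promoters. Reporter RNA measured 24 h post-dose through reverse transcription, PCR amplification, fluorescent labelling and capillary electrophoresis, normalised to DMSO.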

The nature of test [18]: ATG_MRE_CIS: Attagene CIS-FACTORIAL HepG2 Assay for human Metal Responsive Element (MRE) (AID 2282954). Particulars: HepG2 MRE cis-reporter transcription, Attagene multiplex; actives raise or lower the signal. In short, it runs like this:
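Measured here is mRNA induction from an MRE cis-element reporter in HepG2 after 24 h, quantified by fluorescence of labelled RT-PCR products on capillary electrophoresis; gain- and loss-of-signal fits use DMSO as baseline.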

Test [19] is described as follows: ATG_PBREM_CIS: Attagene CIS-FACTORIAL HepG2 Assay for human Phenobarbital-responsive Enhancer Module (PBREM) (AID 2282955). To be noted: HepG2 PBREM cis-reporter, Attagene multiplexed transcription; actives raise or lower the signal. In short, it runs like this:
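Transfected liver-derived HepG2 cells exposed 24 h; PBREM reporter transcript quantified via RT-PCR and capillary electrophoresis, with activity in either direction referenced to DMSO.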

Test [20] can be described thus: ATG_E_Box_CIS: Attagene CIS-FACTORIAL HepG2 Assay for human Enhancer Box (E-box) (AID 2282936). Particulars: HepG2 E-box cis-reporter transcription, actives raise or lower the signal. The essentials: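 In this cell-based setup, HepG2 cells bearing transfected promoter-driven reporter units were exposed to chemicals for 24 h; reporter transcripts were amplified, 6-FAM-labelled, cut with HpaI and sized by capillary electrophoresis.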

What is called AC50 is the concentration at which the activity in the assay is half-maximal.

Several values for one entry are separate records, joined by “and”; a condition that tells them apart may be missing. Equal entries are not always repeated. More than one record can exist for a structure, and the calls need not agree. Activity calls are given as the source filed them. Rule for the calls: active = hit-call score of the fitted dose curve at least 0.9, where 1 is the maximum; inactive = score below 0.9.

Chain of Hepatocyte nuclear factor 3-beta (Homo sapiens) (Q9Y261 whole entry, looked up): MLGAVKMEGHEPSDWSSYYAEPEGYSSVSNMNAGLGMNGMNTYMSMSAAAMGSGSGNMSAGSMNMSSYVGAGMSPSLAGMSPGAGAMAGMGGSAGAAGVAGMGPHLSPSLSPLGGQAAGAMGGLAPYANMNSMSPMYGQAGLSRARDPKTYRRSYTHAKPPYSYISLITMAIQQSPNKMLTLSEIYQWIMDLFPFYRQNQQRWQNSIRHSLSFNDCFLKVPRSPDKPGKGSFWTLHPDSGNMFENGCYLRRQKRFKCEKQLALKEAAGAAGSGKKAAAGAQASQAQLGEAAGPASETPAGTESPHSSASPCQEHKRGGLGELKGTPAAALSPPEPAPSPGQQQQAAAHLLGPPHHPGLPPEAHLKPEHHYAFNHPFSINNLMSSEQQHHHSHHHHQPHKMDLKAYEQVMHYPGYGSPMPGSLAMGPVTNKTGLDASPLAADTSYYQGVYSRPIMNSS
Chain of Hepatocyte nuclear factor 6 (Homo sapiens) (Q9UBC0 whole entry, looked up, the tested form may be a part): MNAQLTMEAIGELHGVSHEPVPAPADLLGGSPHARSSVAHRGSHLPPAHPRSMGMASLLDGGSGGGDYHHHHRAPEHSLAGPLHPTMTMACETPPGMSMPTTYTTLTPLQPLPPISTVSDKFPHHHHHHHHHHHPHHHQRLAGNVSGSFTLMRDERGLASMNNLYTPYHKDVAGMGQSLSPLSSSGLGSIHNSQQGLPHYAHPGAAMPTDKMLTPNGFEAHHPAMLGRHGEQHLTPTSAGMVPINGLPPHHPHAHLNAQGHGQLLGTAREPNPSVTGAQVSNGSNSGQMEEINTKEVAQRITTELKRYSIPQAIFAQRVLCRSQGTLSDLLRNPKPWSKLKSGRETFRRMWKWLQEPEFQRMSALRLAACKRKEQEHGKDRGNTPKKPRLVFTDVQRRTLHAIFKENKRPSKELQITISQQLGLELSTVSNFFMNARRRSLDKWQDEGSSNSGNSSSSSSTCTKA
Chain of Bile acid receptor (Homo sapiens) (Q96RI1 whole entry, looked up): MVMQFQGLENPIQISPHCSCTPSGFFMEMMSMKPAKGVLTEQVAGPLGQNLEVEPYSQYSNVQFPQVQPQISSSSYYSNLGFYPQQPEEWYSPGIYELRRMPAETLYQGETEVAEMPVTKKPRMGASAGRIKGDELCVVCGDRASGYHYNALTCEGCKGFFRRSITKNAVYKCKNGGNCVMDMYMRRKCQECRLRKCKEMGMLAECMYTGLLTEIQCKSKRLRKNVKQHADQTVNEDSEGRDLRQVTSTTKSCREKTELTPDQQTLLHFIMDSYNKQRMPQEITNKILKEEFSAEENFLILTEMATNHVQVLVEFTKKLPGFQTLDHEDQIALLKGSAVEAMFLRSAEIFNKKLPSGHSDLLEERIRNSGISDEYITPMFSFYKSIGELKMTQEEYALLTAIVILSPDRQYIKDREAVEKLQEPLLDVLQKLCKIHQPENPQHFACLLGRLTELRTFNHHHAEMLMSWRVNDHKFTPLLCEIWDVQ
Chain of Hypoxia-inducible factor 1-alpha (Homo sapiens) (Q16665 whole entry, looked up): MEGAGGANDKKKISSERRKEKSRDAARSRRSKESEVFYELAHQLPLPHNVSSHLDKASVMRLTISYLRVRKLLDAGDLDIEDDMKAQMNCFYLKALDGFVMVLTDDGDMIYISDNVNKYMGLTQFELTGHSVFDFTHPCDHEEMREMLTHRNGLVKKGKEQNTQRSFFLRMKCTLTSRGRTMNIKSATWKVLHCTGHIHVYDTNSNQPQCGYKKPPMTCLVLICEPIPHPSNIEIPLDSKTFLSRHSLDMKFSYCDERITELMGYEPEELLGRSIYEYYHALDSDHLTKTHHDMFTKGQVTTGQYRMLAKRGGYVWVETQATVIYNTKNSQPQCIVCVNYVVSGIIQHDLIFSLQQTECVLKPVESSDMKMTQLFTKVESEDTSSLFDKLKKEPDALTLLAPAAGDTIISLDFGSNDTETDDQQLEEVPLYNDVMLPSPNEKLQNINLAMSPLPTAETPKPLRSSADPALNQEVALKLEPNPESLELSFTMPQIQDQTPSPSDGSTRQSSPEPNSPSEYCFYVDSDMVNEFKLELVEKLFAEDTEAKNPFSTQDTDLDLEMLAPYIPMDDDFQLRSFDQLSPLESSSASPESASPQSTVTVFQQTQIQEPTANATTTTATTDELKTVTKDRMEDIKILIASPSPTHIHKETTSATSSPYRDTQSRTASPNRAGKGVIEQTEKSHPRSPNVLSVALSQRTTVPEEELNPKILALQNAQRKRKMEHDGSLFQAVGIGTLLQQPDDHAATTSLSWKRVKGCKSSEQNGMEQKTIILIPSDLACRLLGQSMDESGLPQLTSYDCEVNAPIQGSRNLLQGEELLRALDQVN
Chain of Heat shock factor protein 1 (Homo sapiens) (Q00613 whole entry, looked up): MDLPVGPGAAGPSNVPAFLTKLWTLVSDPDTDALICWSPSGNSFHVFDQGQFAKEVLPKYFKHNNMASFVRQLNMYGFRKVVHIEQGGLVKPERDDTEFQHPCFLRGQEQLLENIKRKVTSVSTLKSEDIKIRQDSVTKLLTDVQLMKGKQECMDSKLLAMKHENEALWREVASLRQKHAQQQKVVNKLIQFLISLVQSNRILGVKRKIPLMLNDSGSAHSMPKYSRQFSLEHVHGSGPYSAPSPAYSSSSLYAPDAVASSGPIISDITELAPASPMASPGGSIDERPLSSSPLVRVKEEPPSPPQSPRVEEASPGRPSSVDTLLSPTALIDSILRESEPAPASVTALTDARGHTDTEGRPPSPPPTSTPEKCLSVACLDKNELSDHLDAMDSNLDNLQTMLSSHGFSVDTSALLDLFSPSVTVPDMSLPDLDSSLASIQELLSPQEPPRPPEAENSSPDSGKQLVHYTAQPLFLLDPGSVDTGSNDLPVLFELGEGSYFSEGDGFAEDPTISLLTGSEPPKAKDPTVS

Turning to `CC(C)(c1ccccc1)c1ccc(O)cc1`, the result in [1], in [2], in test [3], in test [5], in [6] and in test [7] was inactive. Moreover, the result in test [8], in test [9], in [10], in [11], in test [12] and in [13] was inactive. In addition, the compound was called inactive in [14], in [15], in test [16], in [17], in test [18] and in [19]. The concentration at half-maximal activity (AC50) is 48.7 µM (active) in [2]; 435 nM (active) [middle of 4 runs] in [4]; 52.1 µM (active) in test [8]; 55.4 µM (active) in [9]; 33.4 µM (active) in test [10]; 51.3 µM (active) in test [11]. Besides, the half-maximal activity concentration (AC50) is 52.5 µM (active) and 12.7 µM (active) in test [15]; 54.7 µM (active) in [17]; 33.4 µM (active) and 52.1 µM (active) and 43.1 µM (active) in test [18]; 33.4 µM (active) in test [19].
Regarding `CCOC(=O)C(O)(c1ccc(Cl)cc1)c1ccc(Cl)cc1`, the outcome in test [20], in test [1], in [2], in [3], in [5] and in test [6] was inactive. Also, the outcome in [7], in test [8], in test [9], in test [11], in test [12] and in test [13] was inactive. The compound was called inactive in test [14], in [16], in test [17] and in test [19]. Further, the concentration at half-maximal activity (AC50) in [4] was 2.98 µM (active); in test [15] it was 0.836 nM (active); in test [18], 11.1 µM (active).
Take `CC#Cc1cc(C)nc(Nc2ccccc2)n1`: the AC50 in test [20] was 140 µM (active); in [2], 67.5 µM (active); in test [18], 68.2 µM (active). The result in test [1], in test [3], in test [4], in test [5], in test [6] and in [7] was inactive. Moreover, the compound was classed as inactive in test [8], in test [9], in [11], in test [12], in [13] and in test [14]. In addition, the outcome in test [15], in test [16], in test [17] and in test [19] was inactive.
Take `Nc1ccc(-c2ccc(N)cc2)cc1`: the result in [20], in test [1], in test [2], in test [3], in test [5] and in [6] was inactive. Besides, the result in [7], in [8], in test [9], in test [11], in test [12] and in test [13] was inactive. Besides, the compound was classed as inactive in [14], in test [15], in test [16], in test [17], in test [18] and in test [19]. Besides, the concentration at half-maximal activity (AC50) in test [4] was 33.2 µM (active).
As to `O=C(NC(=O)c1c(F)cccc1F)Nc1cc(Cl)c(OC(F)(F)C(F)F)c(Cl)c1`, the outcome in test [20], in test [1], in test [2], in test [3], in test [4] and in [5] was inactive. Further, the result in [6], in test [7], in [8], in test [9], in test [11] and in [12] was inactive. Also, the compound was classed as inactive in [13], in [14], in [15], in test [16], in test [17] and in test [18]. Besides, in test [19], the outcome was inactive.
Regarding `C[C@]12CCC(=O)C=C1CC[C@@H]1[C@@H]2CC[C@]2(C)C(=O)CC[C@@H]12`, the result in test [20], in test [1], in test [2], in test [3], in [5] and in test [6] was inactive. Besides, the call in test [7], in [8], in test [9], in test [10], in test [12] and in test [13] was inactive. Also, the compound was classed as inactive in test [14], in test [16], in test [17], in [18] and in [19].
